# Measured values taken from the supplement of paper PMC8728848.
# The full list was thinned out, with the strongest signals kept by preference.
# B1: Epa3to2 (Candida glabrata) (protein)
# chain: MGSSHHHHHHSSGLVPRGSHMKRELSSQNPFGYPIGCSPQDVAIIPGLTMELYSYPIVSGTPPNCYDASYVDPEYPRTGYLKRKMVGKSTGVTGNLNYKYSVEKACMVKYGNLPAGYNYNEPLTVSNFTMILYGYFKAQTTGLHTFFVNADDLLYINFGAGNAFDCCKREDSKTKLGEYVAYDIWHVDSSKNKVSLFLEKDLYYPIRMFFNNRDNNSSLDLSFSVNGATDQISDFSGYLYSVPDQPDTCPAHIGYDTTCR
# How the values were obtained:
# Assay in all cases: glycan array binding signal (z-score within array); higher = stronger binding
# Settings in all cases: glycan notation: IUPAC condensed, linker removed
# [1] = biological target: GlcNAc(b1-2)Gal(b1-3)GalNAc
# Procedure, shortened: (§1)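 Glycan array data were curated from 3228 arrays in the Consortium for Functional Glycomics database and kept only where the protein sequence was available. Glycan names were converted to IUPAC-condensed notation, and columns mapping to the same glycan were averaged. The binding signal is a within-array Z-score, averaged across arrays of the same protein sequence at different concentrations or buffers and across linkers. Negative Z-scores can be read as non-binding.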
# [2] = biological target: Man(a1-3)[Man(a1-6)]Man(a1-6)[Man(a1-2)Man(a1-3)]Man(b1-4)GlcNAc(b1-4)GlcNAc
# Procedure, shortened: as §1
# [3] = biological target: Man(a1-3)[Man(a1-6)]Man(a1-6)[Man(a1-3)]Man
# Procedure, shortened: as §1
# [4] = biological target: Neu5Ac(a2-3)Gal(b1-3)GlcNAc(b1-2)Man(a1-3)[Neu5Ac(a2-3)Gal(b1-3)GlcNAc(b1-2)Man(a1-6)]Man(b1-4)GlcNAc(b1-4)GlcNAc
# Procedure, shortened: as §1
# Neu5Ac(a2-3)Gal(b1-4)Glc = biological target: Neu5Ac(a2-3)Gal(b1-4)Glc
# Procedure, shortened: as §1
# [5] = biological target: Neu5Ac(a2-3)Gal(b1-4)GlcNAc(b1-2)Man
# Procedure, shortened: as §1
# [6] = biological target: Neu5Ac(a2-3)Gal(b1-4)GlcNAc(b1-2)[Neu5Ac(a2-3)Gal(b1-4)GlcNAc(b1-4)]Man(a1-3)[GlcNAc(b1-4)][Neu5Ac(a2-3)Gal(b1-4)GlcNAc(b1-2)[Neu5Ac(a2-3)Gal(b1-4)GlcNAc(b1-6)]Man(a1-6)]Man(b1-4)GlcNAc(b1-4)GlcNAc
# Procedure, shortened: as §1
# [7] = biological target: Neu5Ac(a2-3)Gal(b1-4)GlcNAc(b1-2)[Neu5Ac(a2-3)Gal(b1-4)GlcNAc(b1-4)]Man(a1-3)[GlcNAc(b1-4)][Neu5Ac(a2-3)Gal(b1-4)GlcNAc(b1-4)Man(a1-6)]Man(b1-4)GlcNAc(b1-4)GlcNAc
# Procedure, shortened: as §1
# [8] = biological target: Neu5Ac(a2-3)Gal(b1-4)[Fuc(a1-3)]GlcNAc(b1-2)Man
# Procedure, shortened: as §1
# [9] = biological target: Neu5Ac(a2-3)[Neu5Ac(a2-6)]GalNAc
# Procedure, shortened: as §1
# [10] = biological target: Neu5Ac(a2-6)Gal(b1-4)GlcNAc(b1-2)Man(a1-3)Man(b1-4)GlcNAc(b1-4)GlcNAc
# Procedure, shortened: as §1
# [11] = biological target: Neu5Ac(a2-6)GalNAc(b1-4)GlcNAc
# Procedure, shortened: as §1
# Neu5Ac(a2-8)Neu5Ac = biological target: Neu5Ac(a2-8)Neu5Ac
# Procedure, shortened: as §1
# [12] = biological target: Neu5Ac(a2-8)Neu5Ac(a2-3)Gal(b1-4)GlcNAc
# Procedure, shortened: as §1
# [13] = biological target: Neu5Ac(a2-8)Neu5Ac(a2-8)Neu5Ac(a2-3)[GalNAc(b1-4)]Gal(b1-4)Glc
# Procedure, shortened: as §1
# Neu5Gc(a2-3)Gal(b1-4)Glc = biological target: Neu5Gc(a2-3)Gal(b1-4)Glc
# Procedure, shortened: as §1
# [14] = biological target: Neu5Gc(a2-3)Gal(b1-4)GlcNAc(b1-3)Gal(b1-4)GlcNAc(b1-2)Man(a1-3)[Neu5Gc(a2-3)Gal(b1-4)GlcNAc(b1-3)Gal(b1-4)GlcNAc(b1-2)Man(a1-6)]Man(b1-4)GlcNAc(b1-4)GlcNAc
# Procedure, shortened: as §1
# Neu5Gc(a2-6)GalNAc = biological target: Neu5Gc(a2-6)GalNAc
# Procedure, shortened: as §1
binder,measurement,setting,value
B1,glycan array binding signal (z-score),[1],-1.16
same,glycan array binding signal (z-score),[2],3.92
same,glycan array binding signal (z-score),[3],0.52
same,glycan array binding signal (z-score),[4],-0.658
same,glycan array binding signal (z-score),Neu5Ac(a2-3)Gal(b1-4)Glc,7.38
same,glycan array binding signal (z-score),[5],2.24
same,glycan array binding signal (z-score),[6],1.37
same,glycan array binding signal (z-score),[7],-0.302
same,glycan array binding signal (z-score),[8],-0.793
same,glycan array binding signal (z-score),[9],-1.13
same,glycan array binding signal (z-score),[10],2.19
same,glycan array binding signal (z-score),[11],-0.698
same,glycan array binding signal (z-score),Neu5Ac(a2-8)Neu5Ac,1.01
same,glycan array binding signal (z-score),[12],0.968
same,glycan array binding signal (z-score),[13],0.534
same,glycan array binding signal (z-score),Neu5Gc(a2-3)Gal(b1-4)Glc,0.038
same,glycan array binding signal (z-score),[14],-0.277
same,glycan array binding signal (z-score),Neu5Gc(a2-6)GalNAc,2.12
